Values without a mark were called inactive. Activity calls are given as the source filed them.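 Rule for the calls: active = cell event count below 40, meaning activity score above 60 where score is 100 minus count; inactive = the rest.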
Experiment: LNCaP cell loss by flow event count, confirmation, cytotoxicity control for prostate differentiation activator project, single point (AID 1076);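 note: counts scatter-gated live cells after medium removal discards detached dead cells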
Settings: flow cytometry event count, 4 d, at 100 µM, active compounds read low

| Compound | cell event count |
| --- | --- |
| O=C(Nc1ccc2oc(Cc3ccc(Cl)cc3)nc2c1)c1cccnc1 | 17 |
| Cn1c(C(=O)NCCCN2CCN(c3cccc(Cl)c3)CC2)cc2c(=O)n(C)c3ccccc3c21 | 46 |
| COC(=O)c1cc2oc3ccccc3c2n1CC(=O)Nc1ccccc1OC | 169 |
| COC(=O)c1[nH]c2c(c1C)C(=O)CCC2 | 387 |
| COc1ccc(CCNC(=O)C2CCN(Cc3nc(-c4ccccc4C)oc3C)CC2)cc1OC | 1 |
| COCCn1c(=O)[nH]c2cc(C(=O)NCCCN3CCN(c4ccc(F)cc4)CC3)ccc2c1=O | 140 |
| Cc1nnc(NCc2n[nH]c(=O)c3ccccc23)c2ccccc12 | 47 |
| Cc1ccc(-n2nc3cc(Cl)c(NC(=O)c4ccco4)cc3n2)cc1 | 333 |
| COc1ccc(-c2nc(CN3CCC(C(=O)N4CCc5ccccc54)CC3)c(C)o2)cc1OC | 16 |
| CCCN(CCC)CCNC(=O)C1CCN(Cc2nc(-c3ccc(Cl)cc3)oc2C)CC1 | 55 |
| Cc1cccc(-c2nc(CN3CCCC(C(=O)NC4CCC(C)CC4)C3)c(C)o2)c1 (stereo not drawn) | 5 |
| Cc1ccc(-c2noc(CCC(=O)NC3CCN(Cc4ccccc4)CC3)n2)cc1 | 9 (active) |
| COc1ccc(S(=O)(=O)CCC(=O)O)cc1 | 153 |
| Cc1ccccc1-c1nc(CN2CCC(C(=O)NCCCN3CCOCC3)CC2)c(C)o1 | 38 |
| CCN1CCCC1CNC(=O)C1CCN(Cc2nc(-c3cccc(Br)c3)oc2C)CC1 (stereo not drawn) | 16 |
| Cc1ccc(S(=O)(=O)NCCCCC(NC(=O)OC(C)(C)C)C(=O)O)cc1 (stereo not drawn) (tested in a mixture with another compound) | 203 |
| CCc1cc(C)cc(OCCNC(=O)c2ncn[nH]2)c1 | 171 |
| O=C(NCCCN1CCN(c2cccc(Cl)c2)CC1)c1cccc(N2CCCC2=O)c1 | 222 |
| CCc1nn(C(C)C(=O)N2CCc3ccccc3C2)c(=O)c2cc3occc3n12 (stereo not drawn) | 91 |

| Compound | cell event count |
| --- | --- |
| COc1ccc(-c2noc(CCC(=O)NCCCN3CCC(C)CC3)n2)cc1 | 63 |
| CC(C)N1CCC2(CC1)N=C(c1ccc3c(c1)OCO3)CC(c1cc(Cl)ccc1O)N2 (stereo not drawn) | 46 |
| COc1ccc(-n2cc(-c3ccccc3)c3c(N4CCN(CCO)CC4)ncnc32)cc1 | 12 |
| Cc1cccc(-c2nc(CN3CCCC(C(=O)NC4CCCCCC4)C3)c(C)o2)c1 (stereo not drawn) | 17 |
| COc1ccc(-c2cc(C(F)(F)F)nc(N3CCN(Cc4ccccc4)CC3)n2)cc1OC | 152 |
| O=C(NCC1CCCO1)C1CC(c2ccc(Cl)c(Cl)c2)=NO1 (stereo not drawn) | 85 |
| COc1ccc(-c2ccc(-c3nnn(CC(C)=O)n3)cc2)cc1 | 145 |
| COc1ccc(-c2ccc(-c3noc(-c4ccccc4)n3)c(OC)n2)cc1 | 30 (active) |
| Cc1ccc(Cl)cc1N1CCN(C(=O)c2cc3c(=O)n(C)c4ccccc4c3n2C)CC1 | 31 (active) |
| Cc1oc(-c2cccc(Cl)c2)nc1CN1CCCC(C(=O)NC(C)c2ccc3c(c2)OCCO3)C1 (stereo not drawn) | 9 |
| COc1ccc(OC)c(CNC(=O)CCNC(=O)Cn2ccc3ccccc3c2=O)c1 | 63 |
| COc1ccc(CCn2c(=N)c(C(=O)NCc3ccco3)cc3c(=O)n4ccccc4nc32)cc1 | 32 |
| Cc1ccc2c(c1)NC(=O)C(CC(=O)NCCCN1CCN(c3cc(C)ccc3C)CC1)O2 (stereo not drawn) | 113 |
| Cc1oc(-c2ccccc2F)nc1CN1CCC(C(=O)NC2CCCCCCC2)CC1 | 6 |
| Cc1oc(-c2ccc(Cl)cc2)nc1CN1CCCC(C(=O)NCc2cccnc2)C1 (stereo not drawn) | 28 |
| O=C(NCCCN1CCN(c2cccc(Cl)c2)CC1)C1CCC(=O)N1Cc1ccccc1Cl (stereo not drawn) | 12 |
| CCOC(=O)c1c(NCc2ccc3c(c2)OCO3)c2ccccc2[nH]c1=O | 39 |
| COc1ccc(-n2c(C)nc3c(cnn3-c3ccc(Cl)cc3)c2=O)cc1 | 45 |
| Cc1cc2c(=O)n(CC(=O)N3CCN(c4ccccc4)CC3)cnc2s1 | 184 |

Source: PubChem BioAssay AID1076 (NMMLSC, 2008)
